Here are results for 37 compounds from PubChem BioAssay AID743025 (Vanderbilt Specialized Chemistry Center, 2013).

A number with no mark means an inactive call. Active and inactive are the calls of the source.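 Rule for the calls: active = IC50 below 10 µM at human M5 in a calcium flux test, acting as a negative modulator; inactive = the rest.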

The experiment deals with Muscarinic acetylcholine receptor M5 (Homo sapiens) (UniProt P08912). As to the kind of experiment: M5 muscarinic receptor negative allosteric modulators, cell-based, single concentration, human M5 (AID 743025). The settings on record: CHO-K1 hM5, ACh EC80 calcium flux, Fluo-4; at 10 µM; stronger effect = lower value. (In general: A change in cytosolic calcium serves as a functional read-out for many receptors and channels.)
Muscarinic acetylcholine receptor M5 (Homo sapiens), sequence (P08912 whole entry, looked up): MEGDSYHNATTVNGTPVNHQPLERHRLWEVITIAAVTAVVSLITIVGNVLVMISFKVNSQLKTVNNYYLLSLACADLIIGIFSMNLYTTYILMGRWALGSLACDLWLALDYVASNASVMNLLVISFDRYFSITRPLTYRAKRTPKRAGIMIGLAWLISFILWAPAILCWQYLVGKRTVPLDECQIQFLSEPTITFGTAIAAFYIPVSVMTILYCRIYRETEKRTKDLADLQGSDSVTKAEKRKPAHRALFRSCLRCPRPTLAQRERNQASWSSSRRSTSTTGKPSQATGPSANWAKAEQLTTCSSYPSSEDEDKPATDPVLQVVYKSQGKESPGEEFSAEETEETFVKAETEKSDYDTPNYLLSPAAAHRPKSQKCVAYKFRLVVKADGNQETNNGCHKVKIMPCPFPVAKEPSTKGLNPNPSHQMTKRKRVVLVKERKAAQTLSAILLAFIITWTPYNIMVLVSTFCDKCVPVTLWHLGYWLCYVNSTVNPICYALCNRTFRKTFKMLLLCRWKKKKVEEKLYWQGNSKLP
With `Cc1cccc(C(=O)N2CCN3C(=O)c4ccccc4C23c2ccccc2)c1` (configuration not stated), the activity remaining was 52.7% (active).
The figure for `COc1cc(C(=O)N2CCN3C(=O)c4ccccc4C23c2ccc(Cl)cc2)cc(OC)c1OC` (configuration not stated) is 63.4%; for `O=C(c1ccc(F)c(F)c1)N1CCN2C(=O)c3ncccc3C12c1ccccc1` (configuration not stated) it is 66.4%; for `O=C(c1ccc(Oc2ccccc2)cc1)N1CCN2C(=O)c3ccccc3C12c1ccccc1` (configuration not stated) it is 75.1%.
On to `O=C(c1cccc(C(F)(F)F)c1)N1CCN2C(=O)c3ccccc3C12c1ccccc1` (configuration not stated), for which the activity remaining is 6.77% (active).
In the case of `O=C(c1ccc(F)cc1Cl)N1CCN2C(=O)c3ccccc3C12c1ccccc1` (configuration not stated), the activity remaining is 64.1%.
As for `O=C(c1ccccc1)N1CCN2C(=O)c3ccccc3C12c1ccc(F)cc1` (configuration not stated), the activity remaining is 67.6% (active).
For `CSc1ccc(C(=O)N2CCN3C(=O)c4ccccc4C23c2ccccc2)cc1` (configuration not stated) the value was 58%; for `O=C(c1ccc(F)cc1)N1CCN2C(=O)c3ncccc3C12c1ccccc1` (configuration not stated), 65.2%.
For `O=C(c1ccc(F)c(F)c1)N1CCCN2C(=O)c3ccccc3C12c1ccc(Cl)cc1` (configuration not stated) the value was 80.4%; for `O=C(c1ccc(F)c(F)c1)N1CCN2C(=O)c3ccccc3C12c1ccc(F)cc1` (configuration not stated), 64.5%.
For `O=C(c1cc(F)ccc1F)N1CCN2C(=O)c3ccccc3C12c1ccccc1` (configuration not stated) the value was 76%; for `Cc1cccc(C(=O)N2CCN3C(=O)c4ncccc4C23c2ccccc2)c1` (configuration not stated), 68.9%.
Turning to `COc1ccc(C23c4ccccc4C(=O)N2CCN3C(=O)c2ccccn2)cc1` (configuration not stated), the activity remaining was 66.1%.
Regarding `O=C(c1ccccc1)N1CCN(C(=O)c2ccccc2)C1c1ccccc1`, the activity remaining is 85.3%.
For `Cc1ccccc1C(=O)N(C)C(c1ccccc1)c1ccccc1` the value was 81.6%; for `O=C1c2ccccc2C2(c3ccccc3)N1CCN2C(=O)c1c(F)cccc1F` (configuration not stated), 84%.
For `O=C(c1ccc(OC(F)F)cc1)N1CCN2C(=O)c3ccccc3C12c1ccc(Cl)cc1` (configuration not stated), the activity remaining was 13.3% (active).
As to `O=C(c1cccnc1)N1CCN2C(=O)c3ccccc3C12c1ccc(Cl)cc1` (configuration not stated), the activity remaining was 82.6%.
For `O=C(c1cc(Cl)cc(Cl)c1)N1CCCN2C(=O)c3ccccc3C12c1ccccc1` (configuration not stated) the value was 51.9% (active).
Regarding `Cc1ccc(C23c4ccccc4C(=O)N2CCN3C(=O)c2cccc(C(F)(F)F)c2)cc1` (configuration not stated), the activity remaining is 28.8% (active).
On to `O=C(c1ccccc1)N1CCN2C(=O)c3ccccc3C12c1ccccc1` (configuration not stated), for which the activity remaining was 74.8%.
`Cc1cccc(C(=O)N2CCCN3C(=O)c4ccccc4C23c2ccc(Cl)cc2)c1` (configuration not stated): the activity remaining is 72.9%.
As for `O=C(c1ccc(C(F)(F)F)cc1)N1CCN2C(=O)c3ncccc3C12c1ccccc1` (configuration not stated), the activity remaining was 72.2%.
The figure for `O=C(c1ccc(-c2ccccc2)cc1)N1CCN2C(=O)c3ccccc3C12c1ccccc1` (configuration not stated) is 62.7%.
Take `O=C1c2ccccc2C2(c3ccccc3)N1CCN2C(=S)Nc1cccc(Cl)c1` (configuration not stated): the activity remaining was 93%.
As to `COc1ccc(C23c4ccccc4C(=O)N2CCN3C(=O)c2cccc(F)c2)cc1` (configuration not stated), the activity remaining is 57.4% (active).
On to `COc1cccc(C(=O)N2CCN3C(=O)c4ccccc4C23c2ccc(Cl)cc2)c1` (configuration not stated), for which the activity remaining is 17.5% (active).
For `O=C(c1ccc(OC(F)(F)F)cc1)N1CCN2C(=O)c3ccccc3C12c1ccc(F)cc1` (configuration not stated) the value was 69.4%; for `O=C1c2ccccc2C2(c3ccccc3)N1CCN2C(=O)C1CCCC1` (configuration not stated), 97.8%; for `Cc1ccc(C23c4ccccc4C(=O)N2CCN3C(=O)c2ccc(C(F)(F)F)cc2)cc1` (configuration not stated), 28.6% (active).
For the compound `O=C(c1cccc(C(F)(F)F)c1)N1CCN2C(=O)c3ccccc3C12c1ccc(F)cc1` (configuration not stated), the activity remaining is 0.24% (active).
Take `O=C(c1cccs1)N1CCN2C(=O)c3ccccc3C12c1ccccc1` (configuration not stated): the activity remaining was 79.5%.
For `Cc1ccc(C23c4ccccc4C(=O)N2CCN3C(=O)c2ccc(SC(F)(F)F)cc2)cc1` (configuration not stated) the value was 10.9% (active); for `O=C(c1cc(F)cc(F)c1)N1CCCN2C(=O)c3ccccc3C12c1ccc(Cl)cc1` (configuration not stated), 76.8%.
As for `CC(C)(C)NC(=O)N1CCCN2C(=O)c3ccccc3C12c1ccccc1` (configuration not stated), the activity remaining is 83.3%.
With `O=C(Nc1ccccc1)N1CCN2C(=O)c3ccccc3C12c1ccccc1` (configuration not stated), the activity remaining was 85.4%.
